Holding throughout (experiment): DAPPL (digital affinity profiling via proximity ligation, sequencing); 10 mM Tris-HCl pH 7.5, 50 mM NaCl, 1 mM DTT, 4% glycerol, room temperature, 30 min; GST-TFs on glutathione beads, 16-mer random dsDNA library, 0.1% formaldehyde crosslink after washing; high values mean tight binding
Test [1] addresses T1, FEV (Homo sapiens, UniProt Q99581 1-238).
T1 sequence: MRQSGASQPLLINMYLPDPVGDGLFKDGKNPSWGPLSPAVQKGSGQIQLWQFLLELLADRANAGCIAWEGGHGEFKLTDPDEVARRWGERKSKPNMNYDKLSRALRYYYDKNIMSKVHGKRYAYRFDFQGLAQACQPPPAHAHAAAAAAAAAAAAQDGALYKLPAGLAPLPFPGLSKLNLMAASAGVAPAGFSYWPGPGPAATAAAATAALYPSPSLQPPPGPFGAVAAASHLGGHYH
The settings on record: protein: recombinant; tags: N-terminal GST; dsDNA, one strand shown. A digest of the protocol:
(§1)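 Pools were built from human transcription factors expressed in yeast as GST fusions, captured on glutathione beads and DNA-barcoded, along with a tag-only sample. Incubation with 200 nmole of a 16-mer random double-stranded DNA library lasted 30 min at room temperature in Tris/NaCl/DTT/glycerol buffer, and was followed by washing, 0.1% formaldehyde crosslinking, proximity ligation, PCR amplification and Illumina NextSeq500 sequencing. Binding signal is the quotient of each hexamer's read frequency for a factor and its frequency for the tag-only sample.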

Test [2] has as its target ETV5 (Homo sapiens, UniProt P41161 1-510). As to conditions: protein: recombinant; tags: N-terminal GST; dsDNA, one strand shown. The procedure, abridged: as §1
Test [3] concerns the target HSF1 (Homo sapiens, UniProt Q00613 1-529). The settings on record: protein: recombinant; tags: N-terminal GST; chain copies: 3; dsDNA, one strand shown. The procedure, abridged:
as §1

Test [4] has as its target T2, SPIC (Homo sapiens, UniProt Q8N5J4 1-248).
T2 sequence: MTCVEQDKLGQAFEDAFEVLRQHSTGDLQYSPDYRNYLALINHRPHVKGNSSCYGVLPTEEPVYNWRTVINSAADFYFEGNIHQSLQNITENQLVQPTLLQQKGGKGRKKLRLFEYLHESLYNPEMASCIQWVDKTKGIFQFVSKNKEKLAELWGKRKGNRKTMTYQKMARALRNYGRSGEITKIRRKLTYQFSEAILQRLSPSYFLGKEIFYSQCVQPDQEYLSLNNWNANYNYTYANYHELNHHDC
As to conditions: protein: recombinant; tags: N-terminal GST; dsDNA, one strand shown. A digest of the protocol: as §1

Test [5] has as its target ELF4 (Homo sapiens, UniProt Q99607 1-663). The settings on record: protein: recombinant; tags: N-terminal GST; dsDNA, one strand shown. The procedure, abridged: as §1
Test [6] has as its target T3, ELK4 (Homo sapiens, UniProt P28324-2 1-405).
T3 sequence: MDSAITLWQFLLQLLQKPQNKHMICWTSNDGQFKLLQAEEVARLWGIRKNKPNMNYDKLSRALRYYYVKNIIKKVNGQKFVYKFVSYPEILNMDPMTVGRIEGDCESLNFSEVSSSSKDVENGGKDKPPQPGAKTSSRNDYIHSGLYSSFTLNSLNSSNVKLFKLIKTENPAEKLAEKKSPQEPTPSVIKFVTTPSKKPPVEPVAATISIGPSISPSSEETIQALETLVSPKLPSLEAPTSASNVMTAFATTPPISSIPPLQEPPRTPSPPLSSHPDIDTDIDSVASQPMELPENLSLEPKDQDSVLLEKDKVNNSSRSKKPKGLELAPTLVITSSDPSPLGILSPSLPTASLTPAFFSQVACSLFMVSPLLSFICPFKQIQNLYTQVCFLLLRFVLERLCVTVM
As to conditions: protein: recombinant; tags: N-terminal GST; dsDNA, one strand shown. A digest of the protocol:
as §1

For test [7], the target named is T4, ETV2 (Homo sapiens, UniProt O00321 1-342).
T4 sequence: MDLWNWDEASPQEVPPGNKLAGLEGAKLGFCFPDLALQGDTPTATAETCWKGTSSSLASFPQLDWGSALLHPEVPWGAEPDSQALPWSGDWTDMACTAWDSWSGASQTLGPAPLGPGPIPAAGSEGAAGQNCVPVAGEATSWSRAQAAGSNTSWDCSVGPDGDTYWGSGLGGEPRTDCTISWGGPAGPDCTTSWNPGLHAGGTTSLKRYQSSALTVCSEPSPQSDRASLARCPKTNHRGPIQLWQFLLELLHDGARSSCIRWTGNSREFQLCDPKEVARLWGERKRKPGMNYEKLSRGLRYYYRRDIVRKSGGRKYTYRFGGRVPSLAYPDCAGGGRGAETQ
As to conditions: protein: recombinant; tags: N-terminal GST; dsDNA, one strand shown. A digest of the protocol:
as §1

The target in test [8] is T5, ELF3 (Homo sapiens, UniProt P78545 1-371).
T5 sequence: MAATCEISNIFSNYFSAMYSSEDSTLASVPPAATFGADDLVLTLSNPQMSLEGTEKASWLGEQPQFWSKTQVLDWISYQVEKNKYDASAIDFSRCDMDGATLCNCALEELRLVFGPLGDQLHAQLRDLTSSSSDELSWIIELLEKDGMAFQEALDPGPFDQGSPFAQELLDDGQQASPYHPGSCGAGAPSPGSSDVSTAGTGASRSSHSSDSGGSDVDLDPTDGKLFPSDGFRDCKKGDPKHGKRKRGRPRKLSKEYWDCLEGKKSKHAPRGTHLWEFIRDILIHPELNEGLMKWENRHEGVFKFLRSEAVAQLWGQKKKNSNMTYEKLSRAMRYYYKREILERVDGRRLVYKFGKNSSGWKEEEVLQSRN
The settings on record: protein: recombinant; tags: N-terminal GST; dsDNA, one strand shown. A digest of the protocol:
as §1

Test [9] addresses CRX (Homo sapiens, UniProt O43186 1-299). As to conditions: protein: recombinant; tags: N-terminal GST; dsDNA, one strand shown. The procedure, abridged: as §1
The target of test [10] is ETV1 (Homo sapiens, UniProt P50549 1-477). The settings on record: protein: recombinant; tags: N-terminal GST; dsDNA, one strand shown. A digest of the protocol: as §1
Sequence of ETV1 (P50549 whole entry): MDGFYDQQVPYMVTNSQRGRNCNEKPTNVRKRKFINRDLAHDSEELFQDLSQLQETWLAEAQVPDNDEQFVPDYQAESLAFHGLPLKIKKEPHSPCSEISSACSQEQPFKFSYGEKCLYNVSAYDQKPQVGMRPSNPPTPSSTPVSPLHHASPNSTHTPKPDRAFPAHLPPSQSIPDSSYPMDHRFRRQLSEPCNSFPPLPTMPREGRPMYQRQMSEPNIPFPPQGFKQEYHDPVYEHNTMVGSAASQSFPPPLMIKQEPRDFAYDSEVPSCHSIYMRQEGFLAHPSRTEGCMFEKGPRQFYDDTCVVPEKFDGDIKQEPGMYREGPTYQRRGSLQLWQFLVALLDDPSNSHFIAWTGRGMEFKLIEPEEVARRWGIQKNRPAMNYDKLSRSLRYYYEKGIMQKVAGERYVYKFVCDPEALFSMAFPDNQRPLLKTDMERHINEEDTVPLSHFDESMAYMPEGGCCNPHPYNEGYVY
The target of test [11] is T6, ERF (Homo sapiens, UniProt P50548 1-548).
T6 sequence: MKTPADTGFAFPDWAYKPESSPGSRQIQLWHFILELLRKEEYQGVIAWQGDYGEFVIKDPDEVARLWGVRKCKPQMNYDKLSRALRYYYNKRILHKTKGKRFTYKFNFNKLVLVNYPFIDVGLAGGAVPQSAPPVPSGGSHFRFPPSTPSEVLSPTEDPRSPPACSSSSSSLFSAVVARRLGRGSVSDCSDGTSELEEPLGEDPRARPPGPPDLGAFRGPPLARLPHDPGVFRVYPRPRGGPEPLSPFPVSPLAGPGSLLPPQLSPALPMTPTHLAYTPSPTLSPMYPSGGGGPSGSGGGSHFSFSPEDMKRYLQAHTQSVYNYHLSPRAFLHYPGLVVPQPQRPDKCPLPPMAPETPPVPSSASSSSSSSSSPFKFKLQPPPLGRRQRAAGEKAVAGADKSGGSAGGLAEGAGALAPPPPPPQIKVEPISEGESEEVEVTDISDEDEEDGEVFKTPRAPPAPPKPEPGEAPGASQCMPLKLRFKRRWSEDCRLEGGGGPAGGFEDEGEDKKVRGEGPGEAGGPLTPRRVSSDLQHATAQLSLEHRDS
As to conditions: protein: recombinant; tags: N-terminal GST; dsDNA, one strand shown. The procedure, abridged: as §1

Test [12] deals with T7, ETV3L (Homo sapiens, UniProt Q6ZN32 1-361).
T7 sequence: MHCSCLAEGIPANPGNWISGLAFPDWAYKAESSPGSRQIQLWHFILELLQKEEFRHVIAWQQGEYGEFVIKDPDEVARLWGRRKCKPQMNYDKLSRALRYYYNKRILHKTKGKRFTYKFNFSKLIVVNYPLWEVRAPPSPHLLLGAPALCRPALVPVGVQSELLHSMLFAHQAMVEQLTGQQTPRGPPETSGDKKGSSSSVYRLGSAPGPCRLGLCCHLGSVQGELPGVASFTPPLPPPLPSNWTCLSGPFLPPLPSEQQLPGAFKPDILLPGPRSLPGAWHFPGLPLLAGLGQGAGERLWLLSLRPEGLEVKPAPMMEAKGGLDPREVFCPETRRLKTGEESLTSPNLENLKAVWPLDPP
The settings on record: protein: recombinant; tags: N-terminal GST; dsDNA, one strand shown. A digest of the protocol:
as §1

The target of test [13] is T8, ETS2 (Homo sapiens, UniProt P15036 1-469).
T8 sequence: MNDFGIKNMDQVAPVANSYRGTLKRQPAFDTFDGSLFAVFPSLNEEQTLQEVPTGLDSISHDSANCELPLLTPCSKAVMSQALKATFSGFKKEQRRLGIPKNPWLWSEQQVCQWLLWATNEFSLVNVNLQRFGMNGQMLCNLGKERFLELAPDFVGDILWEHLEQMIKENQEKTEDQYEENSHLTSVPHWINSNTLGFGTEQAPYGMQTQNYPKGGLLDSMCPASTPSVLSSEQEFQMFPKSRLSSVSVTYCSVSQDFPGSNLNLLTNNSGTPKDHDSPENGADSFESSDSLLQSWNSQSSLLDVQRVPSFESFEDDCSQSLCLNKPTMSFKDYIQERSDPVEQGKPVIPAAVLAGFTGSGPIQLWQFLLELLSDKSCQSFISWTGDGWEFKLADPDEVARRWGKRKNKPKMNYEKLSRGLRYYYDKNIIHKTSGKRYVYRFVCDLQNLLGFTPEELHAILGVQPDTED
As to conditions: protein: recombinant; tags: N-terminal GST; dsDNA, one strand shown. The procedure, abridged:
as §1

Test [14] has as its target T9, SPDEF (Homo sapiens, UniProt O95238 1-335).
T9 sequence: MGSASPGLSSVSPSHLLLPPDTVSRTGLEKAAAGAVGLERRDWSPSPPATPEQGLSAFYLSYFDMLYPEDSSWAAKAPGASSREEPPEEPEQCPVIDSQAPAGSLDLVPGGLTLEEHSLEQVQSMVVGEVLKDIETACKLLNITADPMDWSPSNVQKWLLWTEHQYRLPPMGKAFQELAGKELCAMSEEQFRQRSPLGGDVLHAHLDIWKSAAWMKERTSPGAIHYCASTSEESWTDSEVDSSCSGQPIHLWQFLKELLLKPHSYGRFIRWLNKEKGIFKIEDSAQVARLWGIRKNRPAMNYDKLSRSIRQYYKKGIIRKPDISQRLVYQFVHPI
The settings on record: protein: recombinant; tags: N-terminal GST; dsDNA, one strand shown. The procedure, abridged:
as §1

Test [15] has as its target T10, ETV7 (Homo sapiens, UniProt Q9Y603 1-341).
T10 sequence: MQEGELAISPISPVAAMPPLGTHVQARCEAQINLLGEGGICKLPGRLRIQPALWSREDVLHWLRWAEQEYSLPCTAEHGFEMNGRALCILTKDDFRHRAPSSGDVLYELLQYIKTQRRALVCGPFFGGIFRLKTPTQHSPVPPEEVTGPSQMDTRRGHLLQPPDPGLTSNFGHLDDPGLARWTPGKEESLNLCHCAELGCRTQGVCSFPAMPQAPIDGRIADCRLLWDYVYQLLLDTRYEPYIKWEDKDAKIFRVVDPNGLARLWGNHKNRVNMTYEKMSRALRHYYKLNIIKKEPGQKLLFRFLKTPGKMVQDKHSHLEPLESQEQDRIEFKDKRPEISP
As to conditions: protein: recombinant; tags: N-terminal GST; dsDNA, one strand shown. The procedure, abridged: as §1

Test [16] deals with T11, ELF5 (Homo sapiens, UniProt Q9UKW6-2 1-255).
T11 sequence: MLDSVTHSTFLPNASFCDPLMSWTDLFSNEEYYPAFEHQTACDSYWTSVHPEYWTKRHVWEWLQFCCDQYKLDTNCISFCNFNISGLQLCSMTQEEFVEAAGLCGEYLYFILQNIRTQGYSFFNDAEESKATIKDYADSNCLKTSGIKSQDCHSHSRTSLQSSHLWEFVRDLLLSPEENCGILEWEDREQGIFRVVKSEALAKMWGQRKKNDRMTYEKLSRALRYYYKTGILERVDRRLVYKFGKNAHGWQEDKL
As to conditions: protein: recombinant; tags: N-terminal GST; dsDNA, one strand shown. The procedure, abridged: as §1

The target of test [17] is T12, ETV3 (Homo sapiens, UniProt P41162-2 1-143).
T12 sequence: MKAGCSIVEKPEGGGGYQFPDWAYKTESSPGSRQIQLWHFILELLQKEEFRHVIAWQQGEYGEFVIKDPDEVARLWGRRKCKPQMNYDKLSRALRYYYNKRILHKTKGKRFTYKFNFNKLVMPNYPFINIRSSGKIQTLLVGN
The settings on record: protein: recombinant; tags: N-terminal GST; dsDNA, one strand shown. The procedure, abridged: as §1

For test [18], the target named is ETV6 (Homo sapiens, UniProt P41212 1-452). The settings on record: protein: recombinant; tags: N-terminal GST; dsDNA, one strand shown. The procedure, abridged:
as §1

This is an account of results in article PMC7862700, “An all-to-all approach to the identification of sequence-specific readers for epigenetic DNA modifications on cytosine”.

Sequence of ELF4 (Q99607 whole entry): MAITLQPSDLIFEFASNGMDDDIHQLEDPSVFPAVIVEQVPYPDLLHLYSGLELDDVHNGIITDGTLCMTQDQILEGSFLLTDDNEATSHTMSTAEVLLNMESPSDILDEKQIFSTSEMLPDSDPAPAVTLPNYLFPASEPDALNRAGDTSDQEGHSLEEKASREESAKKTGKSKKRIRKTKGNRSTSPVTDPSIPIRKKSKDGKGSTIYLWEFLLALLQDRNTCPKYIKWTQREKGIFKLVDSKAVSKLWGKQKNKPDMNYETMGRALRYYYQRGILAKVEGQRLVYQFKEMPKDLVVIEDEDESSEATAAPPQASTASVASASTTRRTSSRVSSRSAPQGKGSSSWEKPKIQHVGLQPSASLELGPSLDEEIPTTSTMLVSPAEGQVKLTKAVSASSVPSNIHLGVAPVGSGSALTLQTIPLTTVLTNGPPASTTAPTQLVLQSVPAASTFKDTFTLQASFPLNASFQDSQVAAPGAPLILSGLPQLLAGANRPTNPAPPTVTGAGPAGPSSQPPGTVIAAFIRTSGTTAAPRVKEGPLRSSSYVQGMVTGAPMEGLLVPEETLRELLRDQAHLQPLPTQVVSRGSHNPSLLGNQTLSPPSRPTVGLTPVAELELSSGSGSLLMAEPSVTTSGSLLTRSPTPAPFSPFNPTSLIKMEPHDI
Sequence of ETV6 (P41212 whole entry): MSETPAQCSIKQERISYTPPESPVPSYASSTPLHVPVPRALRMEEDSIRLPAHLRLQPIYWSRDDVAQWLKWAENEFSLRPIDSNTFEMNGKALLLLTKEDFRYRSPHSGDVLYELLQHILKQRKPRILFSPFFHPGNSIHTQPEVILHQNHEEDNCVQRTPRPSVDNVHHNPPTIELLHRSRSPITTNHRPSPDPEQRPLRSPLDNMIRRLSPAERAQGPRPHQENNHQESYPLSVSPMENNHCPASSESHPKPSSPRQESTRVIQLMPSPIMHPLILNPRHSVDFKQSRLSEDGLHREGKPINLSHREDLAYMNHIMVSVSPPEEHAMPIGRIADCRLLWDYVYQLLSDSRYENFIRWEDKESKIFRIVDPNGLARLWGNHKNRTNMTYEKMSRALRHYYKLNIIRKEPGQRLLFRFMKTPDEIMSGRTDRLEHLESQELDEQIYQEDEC
Sequence of ETV5 (P41161 whole entry): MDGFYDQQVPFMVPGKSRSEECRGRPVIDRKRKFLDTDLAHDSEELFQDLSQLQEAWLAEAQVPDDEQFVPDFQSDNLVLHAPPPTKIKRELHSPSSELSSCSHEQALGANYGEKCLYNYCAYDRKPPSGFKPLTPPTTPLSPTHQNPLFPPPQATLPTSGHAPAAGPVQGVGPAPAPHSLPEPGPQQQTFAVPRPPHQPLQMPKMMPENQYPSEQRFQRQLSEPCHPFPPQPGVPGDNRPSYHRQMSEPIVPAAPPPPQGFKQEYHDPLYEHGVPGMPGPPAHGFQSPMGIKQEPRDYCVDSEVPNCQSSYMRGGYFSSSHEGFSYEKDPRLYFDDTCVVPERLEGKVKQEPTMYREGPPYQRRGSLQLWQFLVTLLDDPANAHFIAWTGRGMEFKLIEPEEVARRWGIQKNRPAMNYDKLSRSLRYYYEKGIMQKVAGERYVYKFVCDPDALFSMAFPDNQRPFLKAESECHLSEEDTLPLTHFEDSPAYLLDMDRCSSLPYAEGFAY
Sequence of CRX (O43186 whole entry): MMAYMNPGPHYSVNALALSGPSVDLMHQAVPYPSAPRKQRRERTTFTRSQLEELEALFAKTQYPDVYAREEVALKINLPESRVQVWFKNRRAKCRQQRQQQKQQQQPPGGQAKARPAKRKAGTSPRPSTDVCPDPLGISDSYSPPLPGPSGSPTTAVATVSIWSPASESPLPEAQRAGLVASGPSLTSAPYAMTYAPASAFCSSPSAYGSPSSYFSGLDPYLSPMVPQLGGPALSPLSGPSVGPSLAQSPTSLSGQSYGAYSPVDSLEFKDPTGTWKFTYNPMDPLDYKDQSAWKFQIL
Sequence of HSF1 (Q00613 whole entry): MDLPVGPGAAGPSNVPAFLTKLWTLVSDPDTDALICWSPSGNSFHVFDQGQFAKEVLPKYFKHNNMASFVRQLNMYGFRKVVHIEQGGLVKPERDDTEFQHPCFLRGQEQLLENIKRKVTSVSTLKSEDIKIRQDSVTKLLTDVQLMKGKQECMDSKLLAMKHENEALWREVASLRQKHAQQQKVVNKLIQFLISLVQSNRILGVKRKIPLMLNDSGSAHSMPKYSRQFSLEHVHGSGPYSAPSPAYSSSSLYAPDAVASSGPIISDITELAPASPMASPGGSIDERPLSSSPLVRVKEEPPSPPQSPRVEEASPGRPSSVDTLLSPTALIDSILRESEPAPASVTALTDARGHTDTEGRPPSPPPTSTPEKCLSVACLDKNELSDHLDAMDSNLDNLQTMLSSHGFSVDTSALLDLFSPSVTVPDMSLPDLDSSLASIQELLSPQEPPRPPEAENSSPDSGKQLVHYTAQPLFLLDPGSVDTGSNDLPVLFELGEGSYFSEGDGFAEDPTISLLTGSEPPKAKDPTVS

Take CCATAT: the binding signal in test [1] is 1.24 fold enrichment (6-mer frequency, TF over GST control); in [2], 1.24 fold enrichment (6-mer frequency, TF over GST control); in test [3], 1.12 fold enrichment (6-mer frequency, TF over GST control); in [4], 1.31 fold enrichment (6-mer frequency, TF over GST control); in test [5] it was 1.17 fold enrichment (6-mer frequency, TF over GST control); in [6] it was 1.13 fold enrichment (6-mer frequency, TF over GST control). Besides, the binding signal was 1.29 fold enrichment (6-mer frequency, TF over GST control) in [7]; 1.37 fold enrichment (6-mer frequency, TF over GST control) in test [8]; 1.09 fold enrichment (6-mer frequency, TF over GST control) in [9]; 1.2 fold enrichment (6-mer frequency, TF over GST control) in test [10]; 1.23 fold enrichment (6-mer frequency, TF over GST control) in test [11]; 1.27 fold enrichment (6-mer frequency, TF over GST control) in test [12]. Moreover, the binding signal in test [13] was 1.22 fold enrichment (6-mer frequency, TF over GST control); in test [14], 1.33 fold enrichment (6-mer frequency, TF over GST control); in test [15], 1.16 fold enrichment (6-mer frequency, TF over GST control); in [16] it was 1.24 fold enrichment (6-mer frequency, TF over GST control); in test [17] it was 1.19 fold enrichment (6-mer frequency, TF over GST control); in test [18], 1.15 fold enrichment (6-mer frequency, TF over GST control).
